Sm TGR inh: inhibitors of Schistosoma mansoni thioredoxin glutathione reductase; Q962Y6; purified TGR, DTNB reduction, TNB absorbance 405 nm; Potency, µM (top dose mostly 114 µM), for inactives: at the top dose activity change, negative = inhibition, usual class: inhibitors; actives 3% (n = 360,000); also: nearly all actives have a fitted effect of over 60% in size
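Kinetic colorimetric format: TGR-catalysed, NADPH-driven DTNB reduction monitored via TNB absorbance. Enzyme dispensed at 20 nM; compound exposure 15 min at room temperature before reaction start.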
AmpC no deterg: blocks E. coli AmpC beta-lactamase in detergent-free assay | Potency, µM (doses to about 57.1 µM), without a hit: at the top dose activity change, negative = inhibition, usual class: inhibitors | AID 485341 | P00811 | actives 0.52% (n = 330,000) | AmpC nitrocefin hydrolysis, absorbance 480 nm, 0.0001% Triton;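 also: plate controls were no compound for no effect and no enzyme for full effect; nearly all actives have a fitted effect of over 20% in size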
Target sequence (P00811 whole entry, looked up): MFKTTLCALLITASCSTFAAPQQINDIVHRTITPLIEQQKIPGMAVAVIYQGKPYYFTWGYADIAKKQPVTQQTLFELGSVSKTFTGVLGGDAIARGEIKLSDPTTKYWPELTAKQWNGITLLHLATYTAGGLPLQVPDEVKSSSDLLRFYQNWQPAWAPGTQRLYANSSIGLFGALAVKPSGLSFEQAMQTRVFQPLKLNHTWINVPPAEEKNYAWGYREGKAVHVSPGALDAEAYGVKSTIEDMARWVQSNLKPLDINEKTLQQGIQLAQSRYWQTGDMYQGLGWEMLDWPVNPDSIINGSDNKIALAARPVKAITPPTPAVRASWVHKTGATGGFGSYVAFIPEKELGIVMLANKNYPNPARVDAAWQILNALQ
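20 mM phosphate pH 7.0 + 0.01% (detergent screen) or 0.0001% Triton X-100; 5.3 nM AmpC reagent; cpd preinc 15 min RT; nitrocefin (800 uM stock) to start; A480 q20 s × 4 min; Activity was normalised to no-enzyme and no-compound control wells.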
AmpC detergent: AmpC beta-lactamase inhibition with detergent present; AmpC hydrolysis of nitrocefin, absorbance 480 nm, 0.01% Triton; Potency, µM (series often up to 114 µM), inactives show at the top dose activity change, negative = inhibition, most hits filed as inhibitors; actives 0.041% (n = 370,000);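 also: 0% = no-compound wells and -100% = no-enzyme wells; nearly all actives have a fitted effect of over 25% in size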
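AmpC (5.3 nM in the dispensed reagent) in 20 mM phosphate pH 7.0 with 0.01% (detergent screen) or 0.0001% Triton X-100 was preincubated with compounds for 15 min at room temperature. Nitrocefin was then added from an 800 uM solution, and hydrolysis was followed at 480 nm.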
Starred values were filed as active, the others as inactive; ? = inconclusive; . = not tested or not shown; ! = repeats disagree; [ ] = dose if it differs, or a comment. Shown are actives, neighbours in structure and some others; about 3.3% of the full set was active somewhere. Calls follow the shape of the dose curve; as a rule, active = well fitted curve in the direction sought with a large enough effect; inconclusive = small, poorly fitted or top-dose-only effect, or another doubt; inactive = no such curve, though single readings can be large; an effect the other way counts as inactive or inconclusive. Unless noted, % is scaled to controls: 0 for no effect and ±100 for the full control effect; potency is read from the fitted curve at half-maximal effect.

SMILES | Sm TGR inh | AmpC no deterg | AmpC detergent
COCCN=c1scc(-c2cccs2)n1/N=C/c1ccc(O)c(O)c1O | 39.8µM* | -22.2% | 4.5%
COc1cc(C(=O)Nc2ccc(NC(=O)c3ccccc3Cl)nc2)cc(OC)c1OC | 8.9% | -4.7% | ?
COC(=O)c1cc(S(=O)(=O)Nc2cccc(-c3cnco3)c2)oc1C | -27.1% | -24.5% | ?
COc1ccc(N/C=C2\CCOC2=O)cc1 | -10.7% | -12.9% | -16.8%
O=C1CC(SCCc2nc3ccccc3[nH]2)C(=O)N1c1ccc(Cl)cc1 (stereo not given) | ? | -32.2% | 3.0%
COc1ccc(C(=O)NC(=S)Nc2cccnc2)cc1[N+](=O)[O-] | 15.8µM* | -12.7%[11.4 µM] | -12.5%
Cn1nnnc1SCCNCc1ccccc1OCc1ccc(Cl)cc1Cl | 9.3% | . | -1.5%
CCN1C(=O)[C@H]2[C@@H](c3ccc(-c4ccc5c(c4)OCO5)c(OC)c3)N[C@@](C)(C(=O)OC)[C@H]2C1=O | . | 150.9% | .
CC(=O)c1ccc(Nc2c([N+](=O)[O-])ccc3nonc23)cc1 | -14.0% | -16.3% | 4.0%
COc1ccc(OC)c(-n2c(SCC(=O)NCC3CCCO3)nc3ccccc3c2=O)c1 (stereo not given) | . | 33.8% | .
Cn1c(SCC(=O)Nc2nccs2)nnc1-c1ccc(S(=O)(=O)N2CCCC2)cc1 | 6.2% | -14.8% | -11.5%
COc1ccc(Cl)cc1NC(=O)COC(=O)C1COc2ccccc2O1 (stereo not given) | 0.9% | -0.5% | 3.7%
COC(=O)c1scc(C)c1NC(=O)Cc1ccccc1 | -1.5% | -9.3% | ?
CC1(C)Cc2c(sc3c2c2ncnn2c2nnc(SCC(=O)NCc4ccco4)n32)CO1 | -2.0%[11.4 µM] | -18.2% | -12.9%
CCOC(=O)C1CCN(Cc2c(O)ccc3ccccc23)CC1 | 3.55µM* | -40.5% | ?
COC(=O)NCC(c1cccnc1)N1CCOCC1 (stereo not given) | -28.8% | -19.0% | -2.6%
COc1ccc(NC(=O)COC(=O)C(NC(=O)c2ccc(C)cc2)C(C)C)cn1 (stereo not given) | . | -9.7% | .
CC(C)Cc1cc(C(=O)NCCN2CCOCC2)no1 | 0.9% | 0.501µM* | ?
CN1C(=O)C(Cc2cnc[nH]2)NC1=S (stereo not given) | -8.4% | -15.0% | 2.7%
CCOC(=O)CC(=O)CSc1ccc2nnc(-c3cccc(F)c3)n2n1 | -5.7% | -4.8% | ?
C=CCn1c(CNC(=O)c2ccco2)nnc1SCC(=O)N1c2ccccc2Sc2ccccc21 | 35.5µM* | 112.6% | 9.8%
CCSc1nnc(NC(=O)C(C)C)s1 | 0.0% | -13.2% | -12.0%
CC(=O)c1cccc(N(CC(=O)Nc2cc(C)cc(C)c2)S(C)(=O)=O)c1 | 1.8% | -15.9% | -1.8%
O=[N+]([O-])c1ncccc1OCc1ccc(Br)cc1F | -6.2% | 0.6% | -2.9%
CN(CC(=O)Nc1ccccc1Cl)C1CCS(=O)(=O)C1 (stereo not given) | 4.0% | -18.4% | ?
SMILES | Sm TGR inh | AmpC no deterg | AmpC detergent
Cc1ccccc1NC(=O)CN1C(=O)S/C(=C\c2ccc(-c3cc(C(=O)O)ccc3C)o2)C1=O | . | -22.0% | 56.2µM*
CCCCn1c(N)c(N(CC(C)C)C(=O)CCCSc2nncs2)c(=O)[nH]c1=O | 3.3% | -14.3%[11.4 µM] | 6.8%
Cc1ccc(NC(=O)C2CCCN(S(=O)(=O)c3c(C)n[nH]c3C)C2)c(C)c1 (stereo not given) | 8.9% | . | 1.2%
CCOC(=O)NC(=O)COC(=O)CNC(=O)c1ccc(OCC)c(OCC)c1 | -10.7% | 1.5% | -5.3%
CC(C(=O)N1CCCC1)N(C)CC(=O)Nc1cccc(F)c1 (stereo not given) | 8.91µM* | -14.2% | 0.1%
CCCN(CC(=O)Nc1ccc(F)c(F)c1F)C(=O)Cn1c(=O)cnc2ccccc21 | -1.7% | -9.3% | -4.2%
COc1ccccc1NC(=O)Cn1c(C)cc(C)c(C#N)c1=O | 9.5% | . | 1.4%
CC1=C/C(=C(/c2cc(C)c(O)c(Br)c2)c2ccccc2S(=O)(=O)O)C=C(Br)C1=O | 44.7µM* | -23.3% | 2.2%
CO[C@H]1C[C@@H]2CC[C@@H](C)[C@@](O)(O2)C(=O)C(=O)N2CCCC[C@H]2C(=O)O[C@H]([C@H](C)C[C@@H]2CC[C@@H](O)[C@H](OC)C2)CC(=O)[C@H](C)C=C(C)[C@@H](O)[C@@H](OC)C(=O)[C@H](C)C[C@H](C)C=CC=CC=C1C | 14.1µM* | 198.2% | 3.5%
CCOC(=O)N1CCN(CC(O)COc2ccc(C)c(C)c2)CC1 (stereo not given) | -1.7% | 21.0% | 1.1%
Cc1ccccc1NN=Nc1nc2c([nH]1)c(=O)n(C)c(=O)n2C | 56.2µM* | -25.0% | ?
C=CCn1c(O)c(CN2CCN(Cc3ccccc3)CC2)c(C)c(C#N)c1=O | 44.7µM* | -27.6% | 1.0%
CCn1c(SCC(=O)N/N=C/C=C/c2ccco2)nnc1-c1ccc(OC)cc1 | 31.6µM* | -0.3% | 2.8%

Screening data deposited in PubChem by National Center for Advancing Translational Sciences (NCATS).
